{
  "source": "PubChem BioAssay (Tox21)",
  "note": "Inconclusive results are not listed. Where a call stands in place of a potency, no number is given. A number with no mark means an inactive call. Calls of active or inactive are those of the source. The call rests on the fitted dose curve.",
  "data": [
    {"assay": "p53 small molecule agonists, cell-based qHTS assay: qHTS cell viability counter screen (AID 1963581); further: nearly all actives have a fitted effect of over 45% in size", "conditions": "p53RE-bla HCT-116 viability, ATP luminescence, 16 h; series mostly up to 66 µM", "source_text": "National Center for Advancing Translational Sciences [NCATS]\nDivision of Preclinical Innovation [DPI]\nU.S. Environmental Protection Agency [EPA]\nNational Institutes of Environmental Health Sciences [NIEHS]\nNational Toxicology Program [NTP]\nU.S. Food and Drug Administration [FDA]\np53, a tumor suppressor protein, is activated following cellular insult, including DNA damage and other cellular stresses. The activation of p53 regulates cell fate by inducing DNA repair, cell cycle arrest, apoptosis, or cellular senescence. The activation of p53, therefore, is a good indicator of DNA damage and other cellular stresses. The CellSensor p53RE-bla HCT-116 cell line (Invitrogen) contains a stably integrated beta-lactamase reporter gene under control of the p53 response elements. The activation of the reporter gene under culture conditions can be detected by fluorescence intensity. This cell line was used to screen the Tox21 compound library in a 1536-well plate format and to identify agonists that activate the p53 signaling pathway. The cytotoxicity of the Tox21 compound library against the p53 RE-bla HCT-116 cell line was tested in parallel by measuring the intra cellular ATP content in the same wells.\nTox21 Assay Protocol Summary:\nThe p53RE-bla cells were dispensed at 4,000 cells/5 ul/well in 1536-well black wall/clear bottom plates using a Multidrop dispenser. After the assay plates were incubated at a 37 C/5% CO2 incubator for 5 hours, 23 nL of compounds dissolved in DMSO, positive controls or DMSO only was transferred to the assay plate by a pin tool. The plates were incubated at 37 C for 16 hours. After 1 uL of LiveBLAzerTM B/G FRET substrate was added using a Flying Reagent Dispenser, the plates were incubated at room temperature for 2 hours, and fluorescence intensity was measured by an Envision plate reader. For cell viability readout that measures cytotoxicity, 4 ul/well of CellTiter-Glo reagent was added into the assay plates using a Flying Reagent Dispenser. After 30 min incubation at room temperature, the luminescence intensity in the plates was measured using a ViewLux plate reader.", "values": [
      {"smiles": "Nc1c(NC/C=C\\COc2cc(CN3CCCCC3)ccn2)c(=O)c1=O", "activity change, negative = cytotoxicity": "-0.902% [at 13.5 µM]"},
      {"smiles": "O=C(O)C(S)C(S)C(=O)O", "note": "(stereo not given)", "Potency": "inactive"},
      {"smiles": "c1ccc(CNc2ncnc3c2ncn3C2CCCCO2)cc1", "note": "(stereo not given)", "Potency": "inactive"},
      {"smiles": "CCCO[Si](OCCC)(OCCC)OCCC", "Potency": "inactive"},
      {"smiles": "COc1ccc2nc(N)sc2c1", "Potency": "inactive"},
      {"smiles": "CCOC(=O)n1ccn(C)c1=S", "Potency": "inactive"},
      {"smiles": "COc1ccc2cc(C=O)ccc2c1", "Potency": "inactive"},
      {"smiles": "BrC1CCC(Br)C(Br)CCC(Br)C(Br)CCC1Br", "note": "(stereo not given)", "Potency": "inactive"},
      {"smiles": "CCn1c2ccccc2c2ccccc21", "Potency": "inactive"},
      {"smiles": "c1ccc(CNCc2ccccc2)cc1", "Potency": "inactive"},
      {"smiles": "COc1ccc(C(=O)NCc2ccc(OCCN(C)C)cc2)cc1OC", "Potency": "inactive"},
      {"smiles": "CC(C)C(=O)c1ccccc1", "Potency": "inactive"},
      {"smiles": "Cc1ccc(C(C)C)cc1O", "Potency": "inactive"},
      {"smiles": "CC(C)COC(=O)c1ccccc1O", "Potency": "inactive"},
      {"smiles": "CC(C)CC(C)(O)C#CC(C)(O)CC(C)C", "note": "(stereo not given)", "Potency": "inactive"},
      {"smiles": "CCCC(C)CO", "note": "(stereo not given)", "Potency": "inactive"},
      {"smiles": "CCCCCCCCOCCC#N", "Potency": "inactive"},
      {"smiles": "CN/C(=C\\[N+](=O)[O-])NCCSCc1ccc(CN(C)C)o1", "Potency": "inactive"},
      {"smiles": "CCCC/C=C\\CCCCCCCCCC=O", "Potency": "inactive"},
      {"smiles": "N#CC1(c2ccc(F)cc2)CCC(=O)CC1", "Potency": "inactive"},
      {"smiles": "CC(C)NC(=O)c1ccccc1N", "Potency": "inactive"},
      {"smiles": "C=CC(C)(CCC=C(C)C)OC=O", "note": "(stereo not given)", "Potency": "inactive"},
      {"smiles": "C=C(C)C(=O)OCCNC(C)(C)C", "Potency": "inactive"},
      {"smiles": "COCCOCCOCCOCCOC", "Potency": "inactive"},
      {"smiles": "C=C1C[C@]23C[C@@]1(O)CC[C@H]2[C@@]12C=C[C@H](O)[C@@](C)(C(=O)O1)[C@H]2[C@@H]3C(=O)O", "Potency": "inactive"},
      {"smiles": "CCC(=O)OC(C)c1ccccc1", "note": "(stereo not given)", "Potency": "inactive"},
      {"smiles": "O=P(O)(O)O", "Potency": "inactive"},
      {"smiles": "CC1CCCC(=O)C1=O", "note": "(stereo not given)", "Potency": "inactive"},
      {"smiles": "CCOC(=O)c1c(C)n(C)c2ccc(O)cc12", "Potency": "inactive"},
      {"smiles": "c1coc(CNc2ncnc3nc[nH]c23)c1", "Potency": "inactive"},
      {"smiles": "O=c1cc(CO)occ1O", "Potency": "inactive"},
      {"smiles": "CCO[Si](CCCN=C=O)(OCC)OCC", "Potency": "inactive"},
      {"smiles": "CC(=O)Nc1c(I)cc(I)c(C(=O)O)c1I", "Potency": "inactive"},
      {"smiles": "Cc1nc2ccccc2s1", "Potency": "inactive"},
      {"smiles": "CCC(=O)Nc1cccc(N)c1", "Potency": "inactive"},
      {"smiles": "[Cl][Dy]([Cl])[Cl]", "Potency": "inactive"},
      {"smiles": "O=C(O)c1cc(O)c(O)c(O)c1", "Potency": "inactive"},
      {"smiles": "Cc1ccc(S(=O)(=O)NC2CCCCC2)cc1", "Potency": "inactive"},
      {"smiles": "CC(=O)CC(=O)Nc1ccc2[nH]c(=O)[nH]c2c1", "Potency": "inactive"},
      {"smiles": "CCO[Si](OCC)(OCC)c1ccccc1", "Potency": "inactive"}
    ]}
  ]
}
